# Where a name gives a salt, the structure may show the parent alone.
# Assays:
# Conditions in all cases: treatment time: 24 h
# WPMY1-GM130-SQSTM1 [1] = assay: lowest phenotypically active concentration; higher = less potent
# How it was run: (§1)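 The reporter lines, fifteen in total and built by gene editing in A549, HepG2 and WPMY1 cells, used BFP for segmentation alongside GFP and RFP/FusionRed markers. Each was treated at 0.3, 1, 3 or 9 µM for 24 h in four wells and then imaged live, with live-cell features normalised to solvent control wells. Deviation meant ≥3 of 4 wells beyond the 95th percentile of control Euclidean distances; reproducibility meant a median replicate Pearson correlation above the 95th percentile of non-replicates. Only conditions meeting both were scored as phenotypically active.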
# A549-ACTB-RAB5A = assay: phenotypically active (imaging signature differs from DMSO and reproducible) at any of 0.3-9 uM (binary (1 = active, 0 = inactive)); higher = active
# How it was run: as §1
# A549-CANX-COX4 = assay: as above
# How it was run: as §1
# A549-GM130-SQSTM1 = assay: as above
# How it was run: as §1
# A549-TP53BP1-CLTA = assay: as above
# How it was run: as §1
# A549-TUBA1B-RELA = assay: as above
# How it was run: as §1
# HepG2-ACTB-RAB5A = assay: as above
# How it was run: as §1
# HepG2-CANX-COX4 = assay: as above
# How it was run: as §1
# HepG2-GM130-SQSTM1 = assay: as above
# How it was run: as §1
# HepG2-TP53BP1-CLTA = assay: as above
# How it was run: as §1
# HepG2-TUBA1B-RELA = assay: as above
# How it was run: as §1
# WPMY1-ACTB-RAB5A = assay: as above
# How it was run: as §1
# WPMY1-CANX-COX4 = assay: as above
# How it was run: as §1
# WPMY1-GM130-SQSTM1 [2] = assay: as above
# How it was run: as §1
# WPMY1-TP53BP1-CLTA [3] = assay: as above
# How it was run: as §1
# WPMY1-TUBA1B-RELA = assay: as above
# How it was run: as §1
# WPMY1-TP53BP1-CLTA [4] = assay: lowest phenotypically active concentration; higher = less potent
# How it was run: as §1
Structure (SMILES),lowest phenotypically active concentration (WPMY1-GM130-SQSTM1 [1]),phenotypically active (A549-ACTB-RAB5A),phenotypically active (A549-CANX-COX4),phenotypically active (A549-GM130-SQSTM1),phenotypically active (A549-TP53BP1-CLTA),phenotypically active (A549-TUBA1B-RELA),phenotypically active (HepG2-ACTB-RAB5A),phenotypically active (HepG2-CANX-COX4),phenotypically active (HepG2-GM130-SQSTM1),phenotypically active (HepG2-TP53BP1-CLTA),phenotypically active (HepG2-TUBA1B-RELA),phenotypically active (WPMY1-ACTB-RAB5A),phenotypically active (WPMY1-CANX-COX4),phenotypically active (WPMY1-GM130-SQSTM1 [2]),phenotypically active (WPMY1-TP53BP1-CLTA [3]),phenotypically active (WPMY1-TUBA1B-RELA),lowest phenotypically active concentration (WPMY1-TP53BP1-CLTA [4])
O=c1c(O)c(-c2ccc(O)c(O)c2)oc2cc(O)cc(O)c12 [Quercetin],9 µM,0 (inactive),0 (inactive),0 (inactive),0 (inactive),0 (inactive),0 (inactive),0 (inactive),0 (inactive),0 (inactive),0 (inactive),0 (inactive),0 (inactive),1 (active),0 (inactive),0 (inactive),–
COC(=O)[C@@H]1[C@H]2C[C@H]3c4[nH]c5ccccc5c4CCN3C[C@@H]2CC[C@@H]1O [Yohimbine hydrochloride],9 µM,0 (inactive),0 (inactive),0 (inactive),0 (inactive),0 (inactive),0 (inactive),0 (inactive),0 (inactive),0 (inactive),0 (inactive),0 (inactive),0 (inactive),1 (active),0 (inactive),0 (inactive),–
CCCCCCCCCCCCc1ccc(S(=O)(=O)Nc2nncs2)cc1,–,–,0 (inactive),–,0 (inactive),–,0 (inactive),0 (inactive),0 (inactive),0 (inactive),0 (inactive),0 (inactive),0 (inactive),0 (inactive),0 (inactive),0 (inactive),–
Cc1ccc(NC(=O)c2ccc(CN3CCN(C)CC3)cc2)cc1Nc1nccc(-c2cccnc2)n1 [Imatinib mesylate],–,–,1 (active),1 (active),–,–,1 (active),1 (active),–,–,1 (active),1 (active),1 (active),1 (active),–,1 (active),–
COc1cc2nc(N3CCN(C(=O)c4ccco4)CC3)nc(N)c2cc1OC [prazosin],–,0 (inactive),0 (inactive),0 (inactive),–,0 (inactive),0 (inactive),1 (active),0 (inactive),–,1 (active),0 (inactive),0 (inactive),0 (inactive),–,0 (inactive),–
Cc1cnc(NC(=O)C2=C(O)c3ccccc3S(=O)(=O)N2C)s1 [meloxicam],–,0 (inactive),0 (inactive),0 (inactive),–,0 (inactive),0 (inactive),0 (inactive),0 (inactive),–,0 (inactive),0 (inactive),0 (inactive),0 (inactive),–,0 (inactive),–
O=C(O)[C@H]1O[C@@H](Oc2cc3oc(-c4ccccc4)cc(=O)c3c(O)c2O)[C@H](O)[C@@H](O)[C@@H]1O [Baicalin],3 µM,0 (inactive),0 (inactive),0 (inactive),0 (inactive),0 (inactive),0 (inactive),0 (inactive),0 (inactive),0 (inactive),0 (inactive),0 (inactive),0 (inactive),1 (active),0 (inactive),0 (inactive),–
CC(C)Cc1ccc(C(C)C(=O)O)cc1 (centres undefined) [ibuprofen],–,0 (inactive),0 (inactive),0 (inactive),–,0 (inactive),0 (inactive),0 (inactive),0 (inactive),–,0 (inactive),0 (inactive),0 (inactive),0 (inactive),–,0 (inactive),–
C#C[C@]1(OC(C)=O)CC[C@H]2[C@@H]3CCC4=C[C@@H](OC(C)=O)CC[C@@H]4[C@H]3CC[C@@]21C [ethynodiol diacetate],–,–,0 (inactive),–,0 (inactive),–,0 (inactive),0 (inactive),0 (inactive),0 (inactive),0 (inactive),0 (inactive),0 (inactive),0 (inactive),0 (inactive),0 (inactive),–
C=C[C@H]1C[N@@]2CC[C@H]1C[C@@H]2[C@@H](O)c1ccnc2ccc(OC)cc12 [quinidine],–,0 (inactive),0 (inactive),0 (inactive),–,0 (inactive),0 (inactive),0 (inactive),0 (inactive),–,0 (inactive),0 (inactive),0 (inactive),0 (inactive),–,0 (inactive),–
CS(=O)(=O)c1ccc(-c2nnc(/C=C/c3nnc(-c4ccc(C#N)cc4)o3)n2-c2ccccc2Cl)nc1,–,0 (inactive),0 (inactive),0 (inactive),0 (inactive),0 (inactive),0 (inactive),0 (inactive),0 (inactive),0 (inactive),0 (inactive),0 (inactive),0 (inactive),0 (inactive),1 (active),0 (inactive),9 µM
Nc1nc(N)nc(-c2cc(Cl)ccc2Cl)n1 [Irsogladine maleate],–,–,0 (inactive),–,0 (inactive),–,0 (inactive),0 (inactive),0 (inactive),0 (inactive),0 (inactive),0 (inactive),0 (inactive),0 (inactive),0 (inactive),0 (inactive),–
C=C[C@H]1CN2CC[C@H]1C[C@H]2[C@H](O)c1ccnc2ccc(OC)cc12 [Quinine dihydrochloride],–,1 (active),0 (inactive),1 (active),–,0 (inactive),0 (inactive),0 (inactive),0 (inactive),–,0 (inactive),0 (inactive),0 (inactive),0 (inactive),–,0 (inactive),–

# From the supplement of paper PMC7411054
